Hits are enriched below; roughly 27% of the tested compounds scored in any of these assays.
CYP2C19 inh: blocks human cytochrome P450 2C19; CYP2C19 Supersomes, luciferin-H EGE luminescence, 30 min; inhibition, % at 5 µM; hit rate 21% among 96,000;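 active means CYP2C19 inhibition above a set limit at 5 µM in the primary screen, cut at about 50% in these data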
CYP2C9 inhib: human CYP2C9 inhibition; P11712; CYP2C9 Supersomes, luciferin-H conversion, luminescence; inhibition, % at 5 µM; hit rate 20% among 96,000;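 active means blocking of liver enzyme CYP2C9 beyond about 50% at 5 µM, limit read from the data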
Target sequence (P11712 whole entry, looked up): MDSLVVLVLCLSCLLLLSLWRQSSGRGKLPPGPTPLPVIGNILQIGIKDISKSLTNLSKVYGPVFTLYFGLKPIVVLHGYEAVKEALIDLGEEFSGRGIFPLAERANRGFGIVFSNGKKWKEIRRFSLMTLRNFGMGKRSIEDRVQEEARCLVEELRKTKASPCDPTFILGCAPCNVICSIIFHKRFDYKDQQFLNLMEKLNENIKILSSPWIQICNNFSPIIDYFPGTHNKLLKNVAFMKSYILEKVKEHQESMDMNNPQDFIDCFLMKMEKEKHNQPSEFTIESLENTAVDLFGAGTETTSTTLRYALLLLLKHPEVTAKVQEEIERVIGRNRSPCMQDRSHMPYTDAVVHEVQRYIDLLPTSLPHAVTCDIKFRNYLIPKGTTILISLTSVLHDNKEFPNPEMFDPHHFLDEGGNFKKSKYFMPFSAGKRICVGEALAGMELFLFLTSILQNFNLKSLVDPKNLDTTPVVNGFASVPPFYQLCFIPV
sEH act: increases human soluble epoxide hydrolase activity; activation, % at 2 µM; hit rate 0.04% among 91,000; purified human sEH enzymatic activity, activator screen; P34913; in the data active means activation above about 37%
CYP2C19 act: activators of human cytochrome P450 2C19 | AID 1025 | recombinant CYP2C19, luciferin-H EGE luminescence; active compounds read high; 0 = fully inhibited enzyme, 1 = untreated enzyme | 96,000 tested, under 10 active | activation factor at 5 µM | P33261;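 active means activation factor of at least 2 at 5 µM in the primary screen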
sEH inh: inhibitors of human soluble epoxide hydrolase. hit rate 0.34% among 91,000. inhibition, % at 2 µM. AID 707. P34913. recombinant human sEH enzymatic activity assay; in the data active means inhibition above about 80%
CYP2C9 act: CYP2C9 (human) activation. P11712. recombinant CYP2C9, luciferin-H conversion, luminescence; active compounds read high; factor 1 = untreated enzyme, 0 = blocked. activation factor at 5 µM. hit rate 1.4% among 96,000. AID 1024;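 active means activation factor of 2 or more for CYP2C9 at a 5 µM dose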
Of the large screens only hits and unclear results are named; the others gave an inactive call.

Cc1ccc(-n2c(SCC(=O)NCc3cccs3)nnc2-c2ccoc2C)cc1	CYP2C19 inh 93.4, CYP2C9 inhib 78.0
O=C(CSc1nnc(CNc2ccc(F)cc2)n1Cc1ccccc1)NCc1ccccc1	none (no result: CYP2C19 inh, CYP2C9 inhib, CYP2C19 act, CYP2C9 act)
Cc1ccccc1NC(=O)CCC(=O)OCCCC(F)(F)C(F)(F)F	none
COc1ccccc1N(C(=O)c1snc(C(N)=O)c1N)C(C(=O)NC1CCCC1)c1ccco1 (stereo not drawn)	CYP2C19 inh 62
CCOCCCNC(=S)N1C2CCC1CC(NC(=O)NC1CCCCC1)C2 (stereo not drawn)	none
CC1(C)CC(NC(=O)C23CCC(C)(/C(=N/O)C2)C3(C)C)CC(C)(C)N1 (stereo not drawn)	none
CC(=O)c1ncnn1CC(=O)c1ccc(Cl)cc1Cl	CYP2C19 inh 61.4
CCc1ccc2oc(-c3cc(N)ccc3O)nc2c1	none
Cc1cc(C)n(C(=O)C23CC4CC(CC(C4)C2)C3)n1	none
CCC(Oc1ccccc1)C(=O)Nc1ccc(-c2nnc(-c3ccco3)o2)cc1 (stereo not drawn)	CYP2C19 inh 90, CYP2C9 inhib 97
O=C(CCCSc1nc2ccccc2[nH]1)N1CCN(c2ccc([N+](=O)[O-])cc2)CC1	none
O=C(O)CCCCCNC(=O)CCn1cnc2ccccc2c1=O	none
Cn1cccc1-c1nc2ccc(NC(=O)c3ccccc3)cc2[nH]1	CYP2C19 inh 78, CYP2C9 inhib 68
Cn1c(C(=O)N2CCN(Cc3ccc4c(c3)OCO4)CC2)cc2sccc21	CYP2C19 inh 70
O=C(CSc1ncn(-c2ccccc2)n1)c1cccs1	CYP2C19 inh 94, CYP2C9 inhib 71
COc1ccc(NC(=O)OC(C)C)cc1	none
O=S(=O)(Nc1ccc(F)cc1)N1CCCCCC1	CYP2C19 inh 99, CYP2C9 inhib 67
COc1cccc(-c2csc(N3CCN(C(=S)Nc4ccccc4OC)CC3)n2)c1	CYP2C19 inh 70
Cn1c(-c2ccccc2O)cc2ccccc21	none (no result: CYP2C19 inh, CYP2C9 inhib, CYP2C19 act, CYP2C9 act)
O=S(=O)(c1cccc(-c2nc3ccccc3s2)c1)N1CCCC1	CYP2C9 inhib 79
COc1ccc(NC(=O)CCCCn2c(=O)[nH]c3ccccc3c2=O)cc1	CYP2C9 inhib 66.5
CC(=O)c1c(N)c(C#N)c(C)n1-c1ccc(Br)cc1	CYP2C19 inh 94
O=C(NCc1ccc2c(c1)OCO2)c1cccc(F)c1	CYP2C19 inh 99, CYP2C9 inhib 66
CC(=O)C1=C(O)C(=O)N(Cc2ccco2)C1c1ccc2c(c1)OCO2 (stereo not drawn)	none
Cc1c(Cl)c([N+](=O)[O-])nn1CC(=O)NC12CC3CC(CC(C3)C1)C2	CYP2C19 inh 79.0
O=C(Cc1coc(-c2ccc(F)cc2)n1)NC1CCCCC1	CYP2C19 inh 51, CYP2C9 inhib 60 (no result: sEH act, sEH inh)
COCCSc1ccccc1C(=O)Nc1ccc2c(c1)OCCO2	none
Cc1scc(C(=O)N/N=C/c2ccco2)c1C	none (no result: CYP2C19 inh, CYP2C9 inhib, CYP2C19 act, CYP2C9 act)
CCOC(=O)C1CCCN(c2c(NCCc3ccc(S(N)(=O)=O)cc3)c(=O)c2=O)C1 (stereo not drawn)	none (no result: sEH act, sEH inh)
CC(C)COc1ccc(-c2nn(-c3ccccc3)cc2C(=O)Nc2nccs2)cc1	none
CN(C)c1ccc(NC(=O)CSCc2nc3c(nnn3Cc3ccc(F)cc3)c(=O)[nH]2)cc1	CYP2C9 inhib 59.4
CS(=O)(=O)N1CCc2cc(-c3csc(NC(=O)C(c4ccccc4)c4ccccc4)n3)ccc21	CYP2C9 inhib 57.5
Cn1cc(SCC(=O)NCC2CCCO2)c2ccccc21 (stereo not drawn)	CYP2C9 act 2.2
c1ccc(CC2CCN(C(c3cccs3)c3nnnn3C3CCCC3)CC2)cc1 (stereo not drawn)	CYP2C19 inh 68, CYP2C9 inhib 88
O=C(NCc1cccnc1)c1ccc2c(c1)OCO2	none
CCNC(=O)NC(=O)C(C)Sc1ccc2c(c1)OCCO2 (stereo not drawn)	CYP2C19 inh 53
O=C(c1ccco1)N1CCN(C(c2ccccn2)c2nnnn2C2CCCC2)CC1 (stereo not drawn)	none (no result: CYP2C19 inh, CYP2C9 inhib, CYP2C19 act, CYP2C9 act)
O=[N+]([O-])c1cc(S(=O)(=O)C(F)(F)F)ccc1Sc1nc2ccccc2[nH]1	CYP2C19 inh 90, CYP2C9 inhib 76
COc1ccc(-c2cc(CCCC(=O)NCc3ccccn3)no2)cc1	CYP2C19 inh 56, CYP2C9 inhib 67 (no result: sEH act, sEH inh)
O=C(O)C(CC(=O)N1CCOCC1)NCc1ccccc1 (stereo not drawn)	none (no result: CYP2C19 inh, CYP2C9 inhib, CYP2C19 act, CYP2C9 act)
CN1C(=O)C(O)(CC(=O)c2ccc(F)cc2)c2cc(Br)ccc21 (stereo not drawn)	CYP2C19 inh 79.2 (no result: sEH act, sEH inh)
[O-]/[N+](=C\c1ccc(F)cc1)c1ccccc1	none
COc1ccc(S(=O)(=O)NCc2cccs2)cc1	CYP2C19 inh 94.8
Cc1ccc(SCCC(=O)NCC2CCCO2)cc1 (stereo not drawn)	none
CCn1c(SCC(=O)NCc2ccco2)nc2cccnc21	none
CCOC(=O)c1sc(NC(=O)CN(CC(C)C)CC(C)C)c(C(=O)OCC)c1C	CYP2C9 inhib 62
COC(=O)c1ccc(NC(=O)CN2C(=O)CNC2=O)cc1	none
O=C(NCc1nc(-c2ccccc2)no1)c1ccc(Br)o1	CYP2C19 inh 71.9
CC(C)Cn1c(C(C)C)nc([N+](=O)[O-])c1Sc1ccc(Cl)cn1	none (no result: CYP2C19 inh, CYP2C9 inhib, CYP2C19 act, CYP2C9 act)
NC(=S)n1[nH]c(-c2ccc([N+](=O)[O-])cc2)c(N=Nc2ccc(O)cc2)c1=O	CYP2C9 inhib 76
Cc1ccc(C(=O)OCC(=O)NCc2ccco2)cc1	none
CC(=O)c1c(C(C)=O)c(C)n(-c2ccc(N)cc2)c1C	none
CSc1nc2ccc(S(=O)(=O)Nc3c(C)n(C)n(-c4ccccc4)c3=O)cc2s1	none
Cc1cccc(NC(=O)c2c(O)c3cccc4c3n(c2=O)CC4)c1	none (no result: CYP2C19 inh, CYP2C9 inhib, CYP2C19 act, CYP2C9 act)
Cc1ccc(CCNC(=O)CCNS(=O)(=O)c2ccc3c(c2)oc(=O)n3C)cc1	CYP2C19 inh 58.4 (no result: sEH act, sEH inh)
CCOC(=O)N1CCN(C(=O)CCCn2c(=S)[nH]c3ccc(Br)cc3c2=O)CC1	CYP2C19 inh 73.2, CYP2C9 inhib 69.1
O=C(c1oc(=O)c2ccccc2c1-c1ccccc1)N1CCN(C2CCCCC2)CC1	CYP2C19 inh 99, CYP2C9 inhib 70
Cc1nc2c3c(-c4ccccc4)c(-c4ccccc4)oc3ncn2n1	none (no result: sEH act, sEH inh)
Cn1c(Cl)c(/C=N/OC(=O)c2ccccc2Cl)c2ccccc21	none
CCC(O)CNc1nc(-n2nc(C)cc2C)nc2sc3c(c12)CCCC3 (stereo not drawn)	none (no result: sEH act, sEH inh)
COc1ccc(C(=O)N(CC2CCCO2)C(C(=O)NC2CCCC2)c2ccc(C)cc2)cc1OC (stereo not drawn)	none
NS(=O)(=O)c1cc(C(=O)N2CCc3ccccc32)c(Cl)cc1Cl	none
O=C(Cn1cnc2ccc(Cl)cc2c1=O)c1cccs1	CYP2C19 inh 54
C=CCn1c(SCC(=O)Nc2ccc3c(c2)OCO3)nnc1-c1ccccc1O	none
CCc1ccc(C(C)NC(=O)C2(C)CC2(Br)Br)cc1 (stereo not drawn)	CYP2C19 inh 90, CYP2C9 inhib 71
CC(C)(C)C1=C(C#N)C(c2cc3c(cc2Br)OCO3)C(C#N)=C(N)O1 (stereo not drawn)	none (no result: sEH act, sEH inh)
